According to PubChem BioAssay (NCATS):
Results filed as inconclusive are left out. The source made the active and inactive calls. The call rests on the fitted dose curve; in most records, active means well fitted inhibition curve with a large enough effect; inconclusive means small, poorly fitted or top-dose-only effect; inactive means flat fitted curve, though single readings scatter.

Assays:
Assay in all cases: Cytotoxic Profiling of Annotated Libraries Using Quantitative High-Throughput Screening (AID 1296008); further: nearly all actives have a fitted effect of over 60% in size
Conditions in all cases: Five cell lines viability, CellTiter-Glo ATP luminescence, 48-72 h; max response: active compounds read low
CRL-7250 = normal cell line; tested on: CRL-7250
Summary of the method: (§1)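 Cells exposed to compounds for 48 or 72 hr at 37 degrees Celsius. Viability read as ATP-coupled luminescence with CellTiter-Glo after 10 min at room temperature.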

HaCat = tested on: HaCat
Summary of the method: as §1

KB-3-1 = tested on: KB-3-1
Summary of the method: as §1

NIH3T3 = tested on: NIH3T3
Summary of the method: as §1
On the % scale 0 is the no-effect control and ±100 the full control effect; potency means the concentration at half of the fitted maximal effect.

C=CC(=O)N1CCCC(n2nc(-c3ccc(Oc4ccccc4)cc3)c3c(N)ncnc32)C1 (configuration not stated)
active: Potency (HaCat) 1300 nM
inactive: max response (CRL-7250) 3.87% | max response (KB-3-1) -21.4%

CC(C)(C)C1CCN(C(=O)n2ncc(C(O)(c3ccccc3)c3ccccc3)n2)CC1
inactive: outcome (CRL-7250) | max response (HaCat) -7.63% | max response (KB-3-1) -15.2%

CC(C)CCNc1ncccc1C(=O)N1CCN(Cc2ccccc2)CC1
inactive: max response (CRL-7250) -4.32% | max response (HaCat) 1.63% | max response (KB-3-1) 4.22% | max response (NIH3T3) 2.66%

COc1ccc(C2(CNC(=O)c3ccc(NC(=O)c4ccco4)cc3)CCOCC2)cc1
inactive: max response (CRL-7250) -30.6% | max response (HaCat) -26.6% | max response (KB-3-1) 8.83%

Nc1nc2c(ncn2C2OC3COP(=O)(O)OC3C2O)c(=O)[nH]1 (configuration not stated)
inactive: max response (CRL-7250) -27.3% | max response (HaCat) -25.5% | max response (KB-3-1) 9.92%

Fc1ccc(-c2nc(-c3c(F)cccc3F)[nH]c2-c2ccncc2)cc1
inactive: max response (CRL-7250) -5.53% | max response (HaCat) -17.9% | max response (KB-3-1) 3.89%

CCn1c(N)c(C(=O)NC)c(=O)c2ccc(C#CC(C)(O)COC)nc21 (configuration not stated)
inactive: max response (CRL-7250) -33.6% | max response (HaCat) -27.4% | max response (KB-3-1) 1.64%

COc1ccc(NC(=O)c2ccc(C(=N)N(C)C)cc2)c(C(=O)Nc2ccc(Cl)cn2)c1
inactive: max response (CRL-7250) 3.5% | max response (HaCat) -16.4% | max response (KB-3-1) 2.86%

COc1ccccc1-c1ccc(-c2cn(C(=O)N3CCCCC3Cc3ccccc3)nn2)cc1 (configuration not stated)
inactive: outcome (CRL-7250) | max response (HaCat) -29.9% | max response (KB-3-1) 1.87% | outcome (NIH3T3)

CCN(CCNC(=O)Nc1ccccc1Br)c1cccc(C)c1
inactive: max response (CRL-7250) -1.67% | max response (HaCat) 0.35% | max response (KB-3-1) 2.25%

CC(=O)O[C@H]1CC(C)(C)CC2[C@]13CO[C@@]21CCC2[C@@]4(C)CC[C@H](O[C@@H]5OC[C@H](O[C@@H]6O[C@H](CO)[C@@H](O)[C@H](O)[C@H]6O[C@@H]6OC[C@@H](O[C@@H]7O[C@H](CO)[C@@H](O)[C@H](O)[C@H]7O)[C@H](O)[C@H]6O)[C@H](O)[C@H]5O[C@@H]5O[C@H](CO)[C@@H](O)[C@H](O)[C@H]5O)[C@@](C)(CO)C4CC[C@@]2(C)[C@]1(C)C[C@H]3O (some centres not stated)
active: Potency (CRL-7250) 2190 nM
inactive: max response (HaCat) 2.18% | max response (KB-3-1) -6.99%

CCO[C@H]1CN(C2CCC(O)(c3ccc4c(c3)OCO4)CC2)C[C@@H]1NC(=O)CNC(=O)c1cccc(C(F)(F)F)c1 (some centres not stated)
inactive: max response (CRL-7250) 1.15% | max response (HaCat) 1.49% | max response (KB-3-1) 7%

O=C(Nc1ccc(Cl)cc1)c1ccccc1NCc1ccncc1
inactive: max response (CRL-7250) 0.592% | max response (HaCat) -24.7% | max response (KB-3-1) -12.3%

COC(CCc1ccc(O)cc1)CC(=O)CCc1ccc(O)cc1 (configuration not stated)
inactive: max response (CRL-7250) 3.53% | max response (HaCat) -18.6% | outcome (KB-3-1)

CC(C)=CCCC1(C)C2CCC1(C)C(O)C2 (configuration not stated)
inactive: max response (CRL-7250) -2.07% | max response (HaCat) -23% | max response (KB-3-1) -23.6% | max response (NIH3T3) 0.907%

C=C(C(=O)O)[C@@H]1CC=C(CCC(C)=O)[C@@H](C)CC1
inactive: max response (CRL-7250) -0.888% | max response (HaCat) -4.33% | max response (KB-3-1) -14.7% | max response (NIH3T3) -3.55%

COc1cc(OC)c2c(=O)[nH]c(-c3cc(C)c(OCCO)c(C)c3)nc2c1
inactive: max response (CRL-7250) -10.3% | max response (HaCat) 1.79% | outcome (KB-3-1) | max response (NIH3T3) -22%

Cc1cccc(C#Cc2cc(F)cc(C#N)c2)n1
inactive: max response (CRL-7250) -2.01% | max response (HaCat) -1.48% | max response (KB-3-1) 2.45%

CN(C)C(=O)Nc1cc(-c2ccccc2)ccc1N(C)C
inactive: max response (CRL-7250) -26.2% | max response (HaCat) -16% | max response (KB-3-1) -8.42%

Cc1c(C2=CCN(C(=O)N(C)C(C)C)CC2)nnn1-c1cccnc1F
inactive: max response (CRL-7250) -2.94% | max response (HaCat) 3% | max response (KB-3-1) 7.23% | max response (NIH3T3) -3.1%

O=C1COc2nccc(-c3ccccc3F)c2CN1Cc1cc(C(F)(F)F)cc(C(F)(F)F)c1
inactive: outcome (CRL-7250) | max response (HaCat) -0.797% | max response (KB-3-1) -2.61% | max response (NIH3T3) -11.4%

CN(C)C(=O)Nc1cccc(-c2ccc(N(C)C)cc2)c1
inactive: max response (CRL-7250) -5.4% | max response (HaCat) -0.332% | max response (KB-3-1) -4.8% | max response (NIH3T3) 3%

COc1cccc(CN(C(=O)CC(C)(C)C)[C@H]2C[C@H](C(=O)N3CCNCC3)N(Cc3ccc4c(c3)OCO4)C2)c1
inactive: outcome (CRL-7250) | max response (HaCat) -6.86% | outcome (KB-3-1)
